Data on 60 compounds can be found in PubChem BioAssay AID602429 (Sanford-Burnham Center for Chemical Genomics, 2012).

In general, inhibition refers to the drop in the measured response relative to a control, in per cent.

SMILES strings stand for the structures. In all, about 360,000 compounds went through this assay and about 1,200 (0.33%) were called active. Shown is part of a subset that was picked to be rich in actives. Unmarked numbers belong to inactive results. No stated cut-off is given here; in the data, active means inhibition above about 37%; inactive means the rest.

Sequence of Small ubiquitin-related modifier 1 (Homo sapiens) (P63165 whole entry, looked up): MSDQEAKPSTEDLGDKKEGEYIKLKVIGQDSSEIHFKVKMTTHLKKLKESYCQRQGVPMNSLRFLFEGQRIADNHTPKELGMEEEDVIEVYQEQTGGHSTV

The assay concerns the target Small ubiquitin-related modifier 1 (Homo sapiens) (UniProt P63165). The assay is described as follows: SUMO1 binding to interaction partners, disruption – biochemical, uHTS, primary screen (AID 602429). The note with it: SUMO1 binding to a labelled peptide, TR-FRET, 1 h; at 20 µM; stronger effect = higher value. (In general: In TR-FRET formats the signal depends on donor and acceptor labels being close together.)
As to `O=C(CCC1CCCN(C(=O)c2ccc(F)c(F)c2)C1)N1CCN(c2ccccn2)CC1` (stereo not given), the inhibition was 2.38%.

With `Cc1ccc(NC(=O)Cn2cccc2C2=NC(c3ccccc3)CO2)c(C)c1` (stereo not given), the inhibition was -4.14%. The value for `O=C(Cn1cc2c(n1)CCCCC2)NCCN1CCOCC1` was -0.24%; that for `O=C(O)c1ccccc1OCc1ccccc1Cl` was 1.06%; that for `COc1ccc(-c2nnc(-c3ccc4ccccc4c3)o2)cc1` was 51.9% (active). The value for `O=C(COc1ccc(Cl)cc1)Nc1ccc2oc(=O)ccc2c1` was 4.58%. For the compound `COc1ccccc1CNS(=O)(=O)c1cc(C(=O)NCc2ccccn2)c(Cl)cc1Cl`, the inhibition is -1.08%.

As for `O=S(=O)(NCCSc1ccccn1)c1ccc(Cl)cc1`, the inhibition is -0.907%.

Consider `CCOC(=O)Cn1c2c(c(-c3ccccc3OC)cc1=O)CCCC2`, for which the inhibition was -0.83%. The value for `O=C(Nc1cccc2c1CCCC2)c1ccc(F)cc1` was -0.657%; that for `O=C(Nc1cccnc1)c1cc2cc(Br)ccc2oc1=O` was 79% (active); that for `CCCNC(=O)c1cc(C2CCCN(C(=O)c3ccc4c(c3)CCO4)C2)on1` (stereo not given) was -2.48%. The value for `Cc1nnc(SCC(=O)Nc2ccc(S(=O)(=O)Nc3ccc(Cl)nn3)cc2)s1` was 25.2%; that for `O=C(c1cccs1)N1CCC(c2nc3ccccc3s2)CC1` was -0.383%; that for `S=c1[nH]nc(-c2cccs2)n1/N=C/c1cn(-c2ccccc2)nc1-c1ccc(Cl)cc1` was 41.9% (active). Consider `COc1ccc(NC(=O)Cn2c(-c3ccc(OC)cc3)cn(-c3ccc(C)cc3)c2=O)cc1`, for which the inhibition was 5.25%. Take `C=CC1=C(C(=O)O)N2C(=O)[C@@H](NC(=O)/C(=N\OCC(=O)O)c3csc(N)n3)[C@H]2SC1`: the inhibition is 56.1% (active). `O=C(CCS(=O)(=O)c1ccc(Br)cc1)NCCc1ccc(Cl)cc1`: the inhibition was 15.1%. Under `Nc1c(Cl)cc(S(N)(=O)=O)cc1S(N)(=O)=O` stands -2.85%; under `OCCC1CN(Cc2cnc(-c3ccccc3)s2)CCN1CCc1ccccc1` (stereo not given), -2.45%; under `C=CCn1c(=S)[nH]c2scc(-c3ccco3)c2c1=O`, 80.7% (active).

Consider `Cn1ccc(=Nc2ccc(NC(=O)c3ccc(N=c4ccn(C)c5ccc([N+](=O)[O-])cc45)cc3)cc2)cc1`, for which the inhibition was 78.6% (active). Take `CCN(CC(=O)N1CCCC1)S(=O)(=O)c1ccc(F)cc1`: the inhibition was 0.769%. As to `CCCCCCCCn1c2c(c(=N)c3c1CCC3)CCCC2`, the inhibition is -1.62%. On to `CN(C(=O)CC1C(=O)NCCN1Cc1ccc(F)cc1Cl)C1CCCCC1` (stereo not given), for which the inhibition was -1.34%. For the compound `COc1ccc(CCNC(=O)C(=O)Nc2ccc3nc4n(c(=O)c3c2)CCCCC4)cc1OC`, the inhibition was -4.72%. Consider `C/C=C\C=C\C(=O)N1CC2(CC(c3cccc(NC(=O)/C(C)=C\C)c3)=NO2)C[C@H]1C(N)=O` (stereo not given in full), for which the inhibition was -1.81%. Under `O=C1NC[C@H](CCCCN2CCN(CCc3ccccc3)C(=O)C2=O)N(CC2CCCCC2)C1=O` stands 0.562%; under `COc1ccc(C)cc1N(CC(=O)NC(C)c1ccccc1)S(C)(=O)=O` (stereo not given), -0.711%.

As to `CSc1cc(C)n(-c2ccccc2C)c(=S)c1C(C)=O`, the inhibition is -3.72%. Turning to `O=C(CSc1nc(C2CC2)nc2ccccc12)Nc1cccc(O)c1`, the inhibition is 45.7% (active). Take `Cc1nnc(NC(=O)CSc2nc(C3CCCCC3)nc3ccccc23)s1`: the inhibition was -2.49%. With `O=C(CSc1nc2ccccc2c(=O)[nH]1)Nc1nc(-c2ccc(Br)cc2)cs1`, the inhibition is 94.3% (active). The value for `Cc1cc(C)n2nc(C(=O)OC(C)C(=O)c3cc(C)c(C)cc3C)nc2n1` (stereo not given) was 1.78%.

As to `O=C(N/N=C/c1ccco1)c1ccc(C(=O)N/N=C/c2ccco2)o1`, the inhibition was 36.6% (active). Turning to `O=C(COC(=O)c1cc(=O)[nH]c2ccccc12)Nc1nc(-c2cccc(Br)c2)cs1`, the inhibition is 2.92%.

Consider `COC(=O)c1sccc1NN1C(=O)c2ccccc2C1=O`, for which the inhibition was -2.44%. Take `CC(=O)Nc1cc(-c2ccc(N3CCN(C)CC3)cc2)cn2c(-c3ccc(F)cc3)cnc12`: the inhibition is -43.3%. The value for `CCCCCc1nnc(NC(=O)c2ccc(=O)n(C)n2)s1` was -5.45%.

Regarding `COc1ccccc1C(CNC(=O)c1cccc(NS(=O)(=O)c2ccc(Br)cc2)c1)N(C)C` (stereo not given), the inhibition is -3.01%. With `Cc1ccccc1S(=O)(=O)Cc1ccc(C(=O)NCCN2CCCCC2C)o1` (stereo not given), the inhibition was -2.78%.

Regarding `CCCc1nn(C)c2c(=O)[nH]c(-c3cc(S(N)(=O)=O)ccc3OCC)nc12`, the inhibition was 3.1%.

Regarding `COc1cc(Nc2nc3ccc(Cl)cc3n3cnnc23)cc(OC)c1OC`, the inhibition was -1.84%. Take `Clc1ccc(-n2nnnc2-c2cnc(-c3ccccn3)nc2-c2cccs2)cc1`: the inhibition is -11.8%.

With `COc1ccc([N+](=O)[O-])cc1NC(=O)CC1SC(=Nc2cccc(C)c2C)N(/N=C(\C)c2ccc(C)cc2)C1=O` (stereo not given), the inhibition was -1.72%. In the case of `O=C(O)c1ccc(S(=O)(=O)c2ccccc2)s1`, the inhibition is 2.5%.

For the compound `CC(C)C(C(=O)NCc1ccco1)N(CC1CCCO1)C(=O)CNS(=O)(=O)c1ccc(F)cc1` (stereo not given), the inhibition was 4.85%. In the case of `COc1cccc(CC(=O)N2CCCC(CCC(=O)N3CCN(c4ccccn4)CC3)C2)c1` (stereo not given), the inhibition is -2.38%. On to `COc1ccc(-c2nnc(SC(=O)N3c4ccccc4Sc4ccccc43)o2)cc1`, for which the inhibition is -3.37%. In the case of `O=C(NCc1ccco1)C(=O)c1cn(CC(=O)N2CCCCCC2)c2ccccc12`, the inhibition is -6.74%. `COc1ccc(NC(=O)CCC(=O)Nc2nnc(C3CCCCC3)s2)cc1`: the inhibition is 44% (active). As to `O=C(Nc1ccccc1C(=O)N1CCCCC1)c1ccco1`, the inhibition is -3.94%. The value for `O=C(COc1coc(CN2CCN(c3ccccc3F)CC2)cc1=O)N1CCc2ccccc21` was 47.1% (active); that for `Cc1noc(C)c1S(=O)(=O)Nc1ccc(C(=O)O)cc1` was 2.25%. `Nc1nc(Sc2ncccc2[N+](=O)[O-])n[nH]1`: the inhibition is -26.7%. Turning to `CN(CC(=O)NC1CCN(Cc2ccccc2)CC1)S(=O)(=O)c1ccc(Cl)s1`, the inhibition is 0.847%. Consider `CC(C)(C)NC(=O)C(c1ccco1)N(Cc1ccc2c(c1)OCO2)C(=O)Cn1nnc2ccccc21` (stereo not given), for which the inhibition was 1.87%. Regarding `COc1ccc(C(=O)NC2(C(F)(F)F)NC(=O)N(CCCc3ccccc3)C2=O)c(OC)c1OC` (stereo not given), the inhibition was 7.81%.

In the case of `O=C(CCNC(=O)c1ccc(Br)cc1)Nc1cccc(S(=O)(=O)N2CCCCC2)c1`, the inhibition is 0.625%. On to `COc1ccc(C)cc1NC(=O)NCCCCc1ccccc1`, for which the inhibition was 3.9%.
